Among the data in the antibiotic and cytotoxicity screens of Wong et al. (2023) are growth inhibition call values, retold here.

In all, about 39,000 compounds went through this assay and about 500 (1.3%) were called active. The list comes from a sample in which actives are over-represented; it also holds similar structures and randomly drawn compounds.

For the test, the system named is S. aureus RN4220. The test can be described thus: growth inhibition call (relative growth <= 0.2). The conditions noted are these: 50 µM.
On to `C[C@H](CO)N1C[C@H](C)[C@@H](CN(C)Cc2ccc(C(F)(F)F)cc2)Oc2ccc(NC(=O)Nc3ccc(F)cc3)cc2CC1=O`, for which the growth inhibition call was “inactive”.
On to `O=C1CN(N=Cc2ccc([N+](=O)[O-])o2)C(=O)N1`, for which the growth inhibition call was “active”.
In the case of `CC1CCc2cc(F)cc3c(=O)c(C(=O)O)cn1c23` (stereo not drawn), the growth inhibition call is “active”.
For `CC(C)[Si](C#CCCCC#N)(O[C@H](c1ccccc1)c1cn(Cc2cccc(Cl)c2)nn1)C(C)C`, the growth inhibition call is “active”.
For `C[C@H]1CN([C@@H](C)CO)C(=O)c2cc(NC(=O)C3CC3)ccc2O[C@H]1CN(C)C(=O)Nc1ccc2c(c1)OCO2` the value was “inactive”.
The entry for `Cc1onc(-c2ccccc2)c1C#N` is “inactive”; for `C[C@H](CO)N1C[C@H](C)[C@H](CN(C)C(=O)Nc2ccc(C(F)(F)F)cc2)Oc2c(NC(=O)Nc3ccccc3)cccc2C1=O` it is “inactive”.
For `COc1cccc(CNC(=O)c2cc3c(c(-c4cccc(-c5ccncc5)c4)n2)[C@@H](CCO)N([S@](=O)C(C)(C)C)C3)c1` the value was “inactive”; for `CC(C)NC(=O)N(C)C[C@H]1OCCCC[C@@H](C)Oc2ccc(NC(=O)C3CCCCC3)cc2C(=O)N([C@H](C)CO)C[C@H]1C`, “inactive”; for `C[C@H](CO)N1C[C@H](C)[C@H](CN(C)C)Oc2ccc(NS(C)(=O)=O)cc2CC1=O`, “inactive”.
As for `C[C@@H]1CCCCO[C@@H](CN(C)Cc2ccc(Cl)c(Cl)c2)[C@H](C)CN([C@H](C)CO)C(=O)c2cc(NC(=O)C3CCCCC3)ccc2O1`, the growth inhibition call was “inactive”.
For `CS(=O)(=O)N1[C@@H]2c3ccc(-c4ccccc4)c(=O)n3C[C@H]1[C@H](CO)[C@H]2C(=O)NCC1CC1` the value was “inactive”; for `COc1ccc(NC(=O)N(C)C[C@@H]2OCCCC[C@H](C)Oc3ccc(NS(=O)(=O)c4ccc(C)cc4)cc3C(=O)N([C@H](C)CO)C[C@H]2C)cc1`, “inactive”; for `O=C1OCCN/C1=C/C(=O)c1ccccc1`, “inactive”.
`CN(C(=O)CN(CCO)CC(=O)N(C)C(C)(C)Cc1ccccc1)C(C)(C)Cc1ccccc1`: the growth inhibition call is “active”.
Regarding `Cc1cn([C@@H]2C[C@@H](O)[C@H](CO)O2)c(=O)[nH]c1=O`, the growth inhibition call is “inactive”.
The entry for `N[C@@H]1CC[C@@H](CCn2cc(C3(O)CCCC3)nn2)O[C@H]1CO` is “inactive”; for `CCC[C@@H]1C[C@@H](C(=O)N[C@@H]([C@H]2O[C@H](SC)[C@H](O)[C@@H](O)[C@H]2O)[C@@H](C)O)N(C)C1` it is “active”; for `CC(C)[Si](C#CCCc1ccccc1)(O[C@H](c1ccccc1)c1cn(Cc2ccccc2)nn1)C(C)C` it is “inactive”.
The entry for `O=C1OC(c2cc(I)c(O)c(I)c2)(c2cc(I)c(O)c(I)c2)c2ccccc21` is “inactive”.
For `COc1ccccc1S(=O)(=O)N(C)C[C@@H]1OCc2cnnn2CCCC(=O)N([C@H](C)CO)C[C@@H]1C` the value was “inactive”.
`CN(C)C1CCN(C(=O)c2cnc(-c3noc4cc(-c5ccccc5C(F)(F)F)ccc34)s2)CC1`: the growth inhibition call is “active”.
For `Cn1cc(S(=O)(=O)N2CCN(c3ccc(F)cc3)CC2)c(=O)n(C)c1=O` the value was “inactive”; for `Nc1nc(C(=CCC(=O)O)C(=O)NC2C(=O)N3C(C(=O)O)=CCSC23)cs1` (stereo not drawn), “active”; for `CCN1CCN(c2cc3c(cc2F)c(=O)c(C(=O)O)cn3C2CC2)CC1`, “active”.
For `COc1cccc2c1C(=O)c1c(O)c3c(c(O)c1C2=O)CC(O)(C(=O)CO)CC3OC1CC(N)C(O)C(C)O1` (stereo not drawn) [listing 1 of 2 here] the value was “inactive”.
The entry for `COc1cccc2c1C(=O)c1c(O)c3c(c(O)c1C2=O)CC(O)(C(=O)CO)CC3OC1CC(N)C(O)C(C)O1` (stereo not drawn) [listing 2 of 2 here] is “inactive”.
Consider `Cc1noc(C)c1NC(=O)Nc1cccc2c1O[C@H](CN(C)Cc1ccc(C(=O)Nc3ccccc3N)cc1)[C@@H](C)CN([C@H](C)CO)C2=O`, for which the growth inhibition call was “inactive”.
The entry for `OC[C@H]1O[C@@H]2O[C@H]3[C@H](O)[C@@H](O)[C@@H](O[C@H]4[C@H](O)[C@@H](O)[C@@H](O[C@H]5[C@H](O)[C@@H](O)[C@@H](O[C@H]6[C@H](O)[C@@H](O)[C@@H](O[C@H]7[C@H](O)[C@@H](O)[C@@H](O[C@H]1[C@H](O)[C@H]2O)O[C@@H]7CO)O[C@@H]6CO)O[C@@H]5CO)O[C@@H]4CO)O[C@@H]3CO` is “inactive”; for `COc1cccc(S(=O)(=O)N2C[C@@H](O)COC[C@@H]3O[C@@H](CC(=O)N4CCN(c5ccccc5)CC4)CC[C@H]32)c1` it is “inactive”.
The entry for `O=C(C[C@H]1CC[C@@H]2[C@H](COC[C@@H](O)CN2C(=O)Nc2ccc(Cl)cc2)O1)NC1Cc2ccccc2C1` is “inactive”; for `O=C(Cn1cc(CN2C(=O)COC[C@H]2c2ccccc2)nn1)N1CCC2(CC1)C(=O)NCN2c1ccccc1` it is “inactive”; for `Cc1c2oc3c(C)ccc(C(=O)OC(C)C4NC(=O)C(C(C)C)N(C)C(=O)CN(C)C(=O)C5CCCN5C(=O)C(C(C)C)NC4=O)c3nc-2c(C(=O)OC(C)C2NC(=O)C(C(C)C)N(C)C(=O)CN(C)C(=O)C3CCCN3C(=O)C(C(C)C)NC2=O)c(N)c1=O` (stereo not drawn) it is “active”.
The entry for `C[C@H]1CN([C@@H](C)CO)C(=O)CCCn2cc(nn2)CO[C@@H]1CN(C)C(=O)Nc1cccc(C(F)(F)F)c1` is “inactive”; for `C[C@@H]1CCCCO[C@H](CN(C)CC2CCCCC2)[C@H](C)CN([C@@H](C)CO)C(=O)c2cc(NC(=O)Nc3ccc(C(F)(F)F)cc3)ccc2O1` it is “inactive”; for `C[C@H]1[C@H](NC(=O)/C(=N\OC(C)(C)C(=O)O)c2csc(N)n2)C(=O)N1S(=O)(=O)O` it is “inactive”.
As for `O=C(Nc1ccc([N+](=O)[O-])cc1Cl)c1cc(Cl)ccc1O`, the growth inhibition call was “inactive”.
The entry for `O=P(O)(O)CN(CCN(CP(=O)(O)O)CP(=O)(O)O)CP(=O)(O)O` is “inactive”.
As to `COCCOC(=O)N1C(=O)[C@@]2(c3cc(C#Cc4ccc(OC)cc4)ccc31)[C@H](c1ccc(O)cc1)N1[C@H](c3ccccc3)[C@H](c3ccccc3)OC(=O)[C@H]1[C@@H]2C(N)=O`, the growth inhibition call was “inactive”.
For the compound `CN(C)c1cc(NC(=O)CNC(C)(C)C)c(O)c2c1C[C@H]1C[C@H]3[C@H](N(C)C)C(=O)C(C(N)=O)=C(O)[C@@]3(O)C(=O)[C@H]1C2=O`, the growth inhibition call is “inactive”.
The entry for `C[C@H](CO)N1C[C@H](C)[C@@H](CN(C)Cc2ccccc2C(F)(F)F)OCc2ccccc2-c2ccccc2C1=O` is “active”.
The entry for `C[C@H](CO)N1C[C@H](C)[C@@H](CN(C)Cc2ccc(Cl)c(Cl)c2)Oc2c(NS(=O)(=O)c3ccccc3)cccc2C1=O` is “inactive”.
For `COc1ccc(CC(=O)c2ccc(O)cc2O)cc1` the value was “inactive”; for `CCCCCCCCCCCCCCCC(=O)OC1C(SC)OC(C(NC(=O)C2CC(CCC)CN2C)C(C)Cl)C(O)C1O.Cl` (stereo not drawn), “inactive”; for `CCCN(C)C[C@H]1OCCCC[C@H](C)Oc2ccc(NC(=O)Nc3ccc(C(F)(F)F)cc3)cc2C(=O)N([C@@H](C)CO)C[C@H]1C`, “active”.
For `C[C@@H]1CN([C@@H](C)CO)C(=O)Cc2cc(NS(=O)(=O)c3cccs3)ccc2O[C@H]1CN(C)S(C)(=O)=O`, the growth inhibition call is “inactive”.
As for `O=C(Nc1nc(OCCN2CCCC2=O)cnc1-c1cc(Cl)cc(Cl)c1)c1cc2ccccc2s1`, the growth inhibition call was “inactive”.
For `Cc1noc(C)c1NC(=O)Nc1ccc2c(c1)C(=O)N([C@H](C)CO)C[C@@H](C)[C@@H](CN(C)C(=O)Nc1c(C)noc1C)OCCCC[C@@H](C)O2` the value was “inactive”; for `COc1cccc2c1C(=O)c1c(O)c3c(c(O)c1C2=O)CC(O)(C(=O)CO)CC3OC1CC(N)C(O)C(C)O1.Cl` (stereo not drawn), “inactive”; for `Cc1noc(C)c1NC(=O)Nc1ccc2c(c1)C(=O)N([C@H](C)CO)C[C@@H](C)[C@@H](CN(C)C(=O)C1CCCCC1)OCCCC[C@@H](C)O2`, “inactive”.
For `Cc1ccc(S(=O)(=O)Nc2ccc3c(c2)C(=O)N([C@H](C)CO)C[C@@H](C)[C@@H](CN(C)Cc2ccc4c(c2)OCO4)OCCCC[C@@H](C)O3)cc1` the value was “inactive”; for `CCOc1ccc(CO[C@@H]2O[C@H](CO)[C@@H](O)[C@H](O)[C@H]2NC(C)=O)cc1OC`, “inactive”.
For `NCCNC(=O)c1nc(-c2ccc(Br)o2)no1` the value was “inactive”; for `COc1ccc2cc(-c3cc(-c4cc(Cl)cc(Cl)c4)nn3[C@@H](C)c3ccc(C(=O)NCCC(=O)O)cc3)ccc2c1`, “inactive”.
Take `CNC[C@@H]1OCCCC[C@@H](C)Oc2ccc(NC(=O)Nc3ccc(C(F)(F)F)cc3)cc2C(=O)N([C@@H](C)CO)C[C@@H]1C`: the growth inhibition call was “inactive”.
The entry for `CC(C)NC(=O)N(C)C[C@H]1Oc2ccc(NC(=O)CCC(F)(F)F)cc2C(=O)N([C@H](C)CO)C[C@@H]1C` is “inactive”; for `C[C@@H]1CCCCO[C@@H](CN(C)Cc2ccc(C(=O)O)cc2)[C@@H](C)CN([C@H](C)CO)C(=O)c2cc(NC(=O)Nc3ccc(F)cc3)ccc2O1` it is “inactive”.
For `O=C(C[C@H]1CC[C@@H]2[C@H](COC[C@@H](O)CN2C(=O)Nc2ccc(C(F)(F)F)cc2)O1)NCCc1ccncc1`, the growth inhibition call was “active”.
The entry for `O=C(N[C@@H](c1ccc(-c2ccccc2)cc1)c1cnccn1)C1CCN(CCCOc2ccccc2)CC1` is “inactive”; for `CO[C@@H]1CN(C)C(=O)c2cc(NS(C)(=O)=O)ccc2OC[C@@H](C)N(C(=O)C2CCCCC2)C[C@@H]1C` it is “inactive”; for `CCCN(C)C[C@@H]1OCCCC[C@@H](C)Oc2ccc(NC(=O)Nc3ccc(F)cc3)cc2C(=O)N([C@H](C)CO)C[C@H]1C` it is “inactive”.
The entry for `Cn1cnc(S(=O)(=O)N2C[C@@H](O)COC[C@@H]3O[C@H](CC(=O)NC4CCCC4)CC[C@H]32)c1` is “inactive”; for `C=Cn1cnc2c1c(=O)n(C)c(=O)n2C` it is “inactive”.
